# Source: article PMC11062922 (Nature Chemical Biology, 2023)
# Where two headings read alike, the source gives them in different places.
# Experiments:
# Design in all cases: species or system human, MV4-11 + K-562 + COLO205 + SK-N-BE2 + OVCAR-8
# [1] = system: ADCK5; conditions: read-out: apparent Kd; compound concentrations:100 nM and 1000 nM (sheet 'Samples'); n = 1
# [2] = system: CDK4; conditions: read-out: apparent Kd, n = 1
# [3] = system: GSK3A; conditions: read-out: apparent Kd, n = 1
# [4] = system: ADRBK1; conditions: read-out: apparent Kd, n = 1
# [5] = system: AKT1; conditions: read-out: apparent Kd; compound concentrations: 100 nM and 1000 nM (sheet 'Samples'), CATDS: 0.124475037217828; n = 1
# [6] = system: AKT2; conditions: read-out: apparent Kd, n = 1
# [7] = system: AKT3; conditions: read-out: apparent Kd; compound concentrations: 100 nM and 1000 nM (sheet 'Samples'), CATDS: 0.12570475509553999; n = 1
# [8] = system: CDK6; conditions: read-out: apparent Kd, n = 1
# [9] = system: ILK; conditions: read-out: apparent Kd; compound concentrations: 100 nM and 1000 nM (sheet 'Samples'), CATDS: 0.12734816485016201; n = 1
# [10] = system: MAP2K2; conditions: read-out: apparent Kd; compound concentrations: 100 nM and 1000 nM (sheet 'Samples'), CATDS: 0.12469214085712101; n = 1
# [11] = system: RIOK2; conditions: read-out: apparent Kd, n = 1
# [12] = system: ADK; conditions: read-out: apparent Kd; compound concentrations: 100 nM and 1000 nM (sheet 'Samples'), CATDS: 5.0768617440539301E-2; n = 1
# [13] = system: CLK1; conditions: read-out: apparent Kd; compound concentrations: 100 nM and 1000 nM (sheet 'Samples'), CATDS: 5.4208995397741003E-2; n = 1
# [14] = system: DYRK1A; conditions: read-out: apparent Kd; compound concentrations: 100 nM and 1000 nM (sheet 'Samples'), CATDS: 5.0124883186775999E-2; n = 1
# [15] = system: GSK3B; conditions: read-out: apparent Kd; compound concentrations: 100 nM and 1000 nM (sheet 'Samples'), CATDS: 0.116009702502103; n = 1
# [16] = system: ICK; conditions: read-out: apparent Kd; compound concentrations: 100 nM and 1000 nM (sheet 'Samples'), CATDS: 5.3965454645481803E-2; n = 1
# [17] = system: NQO2; conditions: read-out: apparent Kd; compound concentrations: 100 nM and 1000 nM (sheet 'Samples'), CATDS: 5.4334591839862598E-2; n = 1
# [18] = system: PRKCA; conditions: read-out: apparent Kd; compound concentrations: 100 nM and 1000 nM (sheet 'Samples'), CATDS: 0.15913397901311099; n = 1
# [19] = system: PRKCB; conditions: read-out: apparent Kd; compound concentrations: 100 nM and 1000 nM (sheet 'Samples'), CATDS: 9.8351239927142994E-2; n = 1
# [20] = system: PRKCD; conditions: read-out: apparent Kd; compound concentrations: 100 nM and 1000 nM (sheet 'Samples'), CATDS: 0.131457549494816; n = 1
# [21] = system: PRKCQ; conditions: read-out: apparent Kd; compound concentrations: 100 nM and 1000 nM (sheet 'Samples'), CATDS: 0.25317838429330802; n = 1
# [22] = system: RPS6KA6; conditions: read-out: apparent Kd; compound concentrations: 100 nM and 1000 nM (sheet 'Samples'), CATDS: 0.14606611193567601; n = 1
# [23] = system: RPS6KB1; conditions: read-out: apparent Kd; compound concentrations: 100 nM and 1000 nM (sheet 'Samples'), CATDS: 4.9333736806527098E-2; n = 1
# [24] = system: CLK3; conditions: read-out: apparent Kd; compound concentrations: 100 nM and 1000 nM (sheet 'Samples'), CATDS: 0.34896481785662797; n = 1
# [25] = system: CAMK4; conditions: read-out: apparent Kd; compound concentrations:100 nM and 1000 nM (sheet 'Samples'); n = 1
# [26] = system: FLT3; conditions: read-out: apparent Kd; compound concentrations:100 nM and 1000 nM (sheet 'Samples'); n = 1
# [27] = system: MAP2K1; conditions: read-out: apparent Kd; compound concentrations:100 nM and 1000 nM (sheet 'Samples'); n = 1
# [28] = system: NNT; conditions: read-out: apparent Kd; compound concentrations:100 nM and 1000 nM (sheet 'Samples'); n = 1
# [29] = system: NQO1; conditions: read-out: apparent Kd; compound concentrations:100 nM and 1000 nM (sheet 'Samples'); n = 1
# [30] = system: CDK10; conditions: read-out: apparent Kd; compound concentrations: 100 nM and 1000 nM (sheet 'Samples'), CATDS: 0.80077145880212897; n = 1
# [31] = system: PRKAA2; conditions: read-out: apparent Kd; compound concentrations: 100 nM and 1000 nM (sheet 'Samples'), CATDS: 0.26734267999924899; n = 1
# [32] = system: PIP4K2C; conditions: read-out: apparent Kd; compound concentrations:100 nM and 1000 nM (sheet 'Samples'); n = 1
# [33] = compound concentrations:100 nM and 1000 nM (sheet 'Samples')
structure (smiles),measurement,setting,value
O=C(Nc1n[nH]c2nc(-c3nccs3)c(Br)cc12)C1CCCC1 [SB-742609],potency estimated from few doses,[1],1310 nM
same,potency estimated from few doses,[2]; [33],1110 nM
same,potency estimated from few doses,[3]; [33],519 nM
Cl.Nc1n[nH]c2cc(-c3ccccn3)ccc12 [GSK2189892A],potency estimated from few doses,"[4]; compound concentrations: 100 nM and 1000 nM (sheet 'Samples'), CATDS: 0.135716479442168",1470 nM
same,potency estimated from few doses,[5],1730 nM
same,potency estimated from few doses,"[6]; compound concentrations: 100 nM and 1000 nM (sheet 'Samples'), CATDS: 0.124185471208428",1740 nM
same,potency estimated from few doses,[7],1700 nM
same,potency estimated from few doses,"[8]; compound concentrations: 100 nM and 1000 nM (sheet 'Samples'), CATDS: 0.119736809743275",1880 nM
same,potency estimated from few doses,[9],1660 nM
same,potency estimated from few doses,[10],1730 nM
same,potency estimated from few doses,"[11]; compound concentrations: 100 nM and 1000 nM (sheet 'Samples'), CATDS: 0.119525040636944",1880 nM
Cn1cc(C2=C(c3cn(CCCNC(=N)N)c4ccccc34)C(=O)NC2=O)c2ccccc21 [RO0318352-000],potency estimated from few doses,[12],1420 nM
same,potency estimated from few doses,[13],1010 nM
same,potency estimated from few doses,[14],1530 nM
same,potency estimated from few doses,"[3]; compound concentrations: 100 nM and 1000 nM (sheet 'Samples'), CATDS: 9.7790905070532702E-2",125 nM
same,potency estimated from few doses,[15],83.7 nM
same,potency estimated from few doses,[16],1040 nM
same,potency estimated from few doses,[17],1000 nM
same,potency estimated from few doses,[18],45.1 nM
same,potency estimated from few doses,[19],124 nM
same,potency estimated from few doses,[20],64.4 nM
same,potency estimated from few doses,[21],21.7 nM
same,potency estimated from few doses,[22],52.6 nM
same,potency estimated from few doses,[23],1670 nM
O=C(Nc1ccc2c(c1)OCO2)NC1CCN(c2ccnc(NCc3ccc(F)cc3)n2)CC1 [GSK1379859A],potency estimated from few doses,"[4]; compound concentrations: 100 nM and 1000 nM (sheet 'Samples'), CATDS: 1",2160 nM
COc1ccc(CNC(=O)NC2CCN(c3ccnc(Nc4ccc(OC)cc4)n3)C2)cc1 (stereo not drawn) [GSK1379727A],potency estimated from few doses,"[4]; compound concentrations: 100 nM and 1000 nM (sheet 'Samples'), CATDS: 0.35126637263884503",1270 nM
same,potency estimated from few doses,"[8]; compound concentrations: 100 nM and 1000 nM (sheet 'Samples'), CATDS: 0.30417888081932698",1700 nM
same,potency estimated from few doses,[24],1280 nM
NS(=O)(=O)c1ccc(N/N=C2\C(=O)Nc3ccc(Cl)cc32)cc1 [GW280670X],potency estimated from few doses,[4]; [33],1880 nM
same,potency estimated from few doses,[25],1330 nM
same,potency estimated from few doses,[8]; [33],2280 nM
same,potency estimated from few doses,[26],1090 nM
same,potency estimated from few doses,[27],2000 nM
same,potency estimated from few doses,[28],1290 nM
same,potency estimated from few doses,[29],1850 nM
CS(=O)(=O)Nc1ccc(-c2ccc3c(NC(=O)C4CC4)n[nH]c3c2)cc1 [SB-742865],potency estimated from few doses,"[4]; compound concentrations: 100 nM and 1000 nM (sheet 'Samples'), CATDS: 0.24933386454831599",1840 nM
same,potency estimated from few doses,[30],107 nM
same,potency estimated from few doses,[31],1440 nM
O=C(NCCCN1CCOC1=O)c1cnc(NCc2cc(Cl)ccc2Cl)nc1NC1CCCC1 [PFE-PKIS_12],potency estimated from few doses,[4]; [33],1110 nM
CC(=O)c1c(C)c2cnc(Nc3ccc(N4CCNCC4)cn3)nc2n(C2CCCC2)c1=O [PFE-PKIS_32],potency estimated from few doses,[4]; [33],1170 nM
same,potency estimated from few doses,[6]; [33],1960 nM
same,potency estimated from few doses,"[2]; compound concentrations: 100 nM and 1000 nM (sheet 'Samples'), CATDS: 0.36803542167658398",118 nM
same,potency estimated from few doses,[8]; [33],82.3 nM
same,potency estimated from few doses,[32],1610 nM
same,potency estimated from few doses,[11]; [33],2040 nM
